# Laboratory results reported in PubChem BioAssay (Tox21).
# Results filed as inconclusive are left out. Unmarked numbers belong to inactive results. Activity calls are given as the source filed them. Unless noted, calls come from the whole dose curve.
# System: not listed separately
# Assay: qHTS assay to identify small molecule agonists or antagonists of the thyroid stimulating hormone receptor (TSHR) signaling pathway - wild type cell line counter screen (AID 1259384)
# Conditions: HEK293 wild type, cAMP HTRF counter-screen; series mostly up to 92.4 µM; cAMP activity change: at the top concentration
# Summary of the method: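 Wild-type Hek293 cells, 800/well, 18 h at 37C, then compound with Ro20-1724 for 30 min RT. cAMP by HTRF (cAMP-d2/anti-cAMP cryptate), 1 h RT, fluorescence read. 15 concentrations, triplicates.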
# % is set by controls: 0 for no effect and ±100 for the full control effect.
SMILES,cAMP activity change,Potency
Oc1ccc(Cc2ccccc2)cc1,2.9%,
CC(Cc1cccc(C(F)(F)F)c1)NCCOC(=O)c1ccccc1 (stereo unspecified),"3.2% [at 42.5 µM, stronger effect = higher value]",
NC(N)=N/N=C/c1c(Cl)cccc1Cl,"4.34% [at 42.5 µM, stronger effect = higher value]",
O=C(O)Cn1c(C(=O)Nc2nc(-c3ccccc3Cl)cs2)cc2ccccc21,"-6.59% [at 42.5 µM, stronger effect = higher value]",
Cn1c(=O)c2c(ncn2CC(O)CO)n(C)c1=O (stereo unspecified),"-1.07% [at 42.5 µM, stronger effect = higher value]",
Cc1cc(O)ccc1N,1.53%,
Cn1sccc1=O,,inactive
O=C1c2cccc(O)c2C(=O)c2c(O)cc(CO)cc21,-1.08%,
CC(C)=CCCC(C)CC=O (stereo unspecified),-2.06%,
O=C(O)Cc1sc(-c2ccccc2)nc1-c1ccc(Cl)cc1,"6.3% [at 42.5 µM, stronger effect = higher value]",
Cc1cccc(Oc2ccccc2)c1,-2.45%,
COC(=O)CSc1cc(N=c2sc(=O)n3n2CCCC3)c(F)cc1Cl,5.57%,
CCCCc1cc2ccccc2c(OCCN(C)C)n1,"1.9% [at 42.5 µM, stronger effect = higher value]",
Cc1ccccc1N=Nc1ccc(N=Nc2c(O)ccc3ccccc23)c(C)c1,"4.1% [at 42.5 µM, stronger effect = higher value]",
CCCCCCCCCCCCCCCC(=O)OC/C=C(C)/C=C/C=C(C)/C=C/C1=C(C)CCCC1(C)C,-4.92%,
CN1CCC(=C2c3ccccc3CCc3sccc32)CC1,"5.07% [at 42.5 µM, stronger effect = higher value]",
OCC1CC2CC1C1CCC(CO)C21 (stereo unspecified),-1.35%,
C=CC(=O)OCCOC(=O)CCC(=O)O,1.52%,
CN1CCN(C2=Nc3cc(Cl)ccc3Nc3ccccc32)CC1,"-1.85% [at 42.5 µM, stronger effect = higher value]",
CC(=O)Nc1ccc(/C=N/NC(N)=S)cc1,"2.8% [at 42.5 µM, stronger effect = higher value]",
CC(=O)c1ccc2c(c1)[C@H](NC(=O)c1ccc(F)cc1)[C@@H](O)C(C)(C)O2,5.32%,
C[C@@H](C1=C(CCN(C)C)Cc2ccccc21)c1ccccn1,"-5.21% [at 42.5 µM, stronger effect = higher value]",
NCCCOCCOCCOCCCN,-0.99%,
NCCCN(CCO)CCO,-0.149%,
CCCCCCCCCCCCC(=O)O,6.95%,
N#Cc1cc2ccccc2c2ccccc12,-1.55%,
CC1CCc2cc(F)cc3c(=O)c(C(=O)O)cn1c23 (stereo unspecified),"1.37% [at 42.5 µM, stronger effect = higher value]",
CCC(C)N(C)C(=O)c1cc2ccccc2c(-c2ccccc2Cl)n1 (stereo unspecified),"3.05% [at 42.5 µM, stronger effect = higher value]",
CCCCC(CC)COCCCN (stereo unspecified),1.3%,

# Molecular target: Thyrotropin receptor (Homo sapiens) (UniProt P16473)
# Sequence (P16473 whole entry, looked up): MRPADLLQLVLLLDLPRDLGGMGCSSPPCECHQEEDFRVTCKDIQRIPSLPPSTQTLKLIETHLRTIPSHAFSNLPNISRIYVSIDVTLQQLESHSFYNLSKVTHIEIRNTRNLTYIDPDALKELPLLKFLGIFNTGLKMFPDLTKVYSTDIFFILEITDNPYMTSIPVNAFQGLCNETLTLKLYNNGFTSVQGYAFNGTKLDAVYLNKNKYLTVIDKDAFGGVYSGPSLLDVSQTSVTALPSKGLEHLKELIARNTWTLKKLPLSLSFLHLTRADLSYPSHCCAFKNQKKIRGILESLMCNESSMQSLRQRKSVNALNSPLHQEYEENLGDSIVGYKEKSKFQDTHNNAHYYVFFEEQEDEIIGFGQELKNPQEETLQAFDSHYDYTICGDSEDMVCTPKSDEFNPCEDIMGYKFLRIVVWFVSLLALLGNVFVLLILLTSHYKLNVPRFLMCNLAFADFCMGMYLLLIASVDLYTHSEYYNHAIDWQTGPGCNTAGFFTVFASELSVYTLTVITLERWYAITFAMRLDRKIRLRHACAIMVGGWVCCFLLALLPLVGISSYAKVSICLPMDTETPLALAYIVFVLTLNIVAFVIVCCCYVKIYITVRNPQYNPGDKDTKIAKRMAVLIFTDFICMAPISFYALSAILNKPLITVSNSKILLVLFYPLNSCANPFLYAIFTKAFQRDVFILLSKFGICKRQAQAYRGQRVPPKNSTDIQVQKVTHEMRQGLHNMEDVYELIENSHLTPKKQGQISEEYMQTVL
# Assay: qHTS assay to identify small molecule antagonists of the thyroid stimulating hormone receptor (TSHR) signaling pathway (AID 1259385); note: nearly all actives have a fitted effect of over 20% in size
# Conditions: TSHR-HEK293 cAMP HTRF, TSH-stimulated antagonist mode; series mostly up to 92.4 µM; activity change, negative = inhibition: at the top concentration
# Summary of the method: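 TSHR-HEK293 cells (800/well) plated 18 h, then compounds with Ro20-1724 and TSH at 1.5 ng/mL final, 30 min at room temperature. cAMP quantified by HTRF (cAMP-d2/anti-cAMP-cryptate, 1 h); 15 concentrations in triplicate.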
row,SMILES,"activity change, negative = inhibition"
1,Oc1ccc(Cc2ccccc2)cc1,-0.227%
2,C#CCOC(=O)[C@@H](C)Oc1ccc(Oc2ncc(Cl)cc2F)cc1,-3.26%
3,CC(Cc1cccc(C(F)(F)F)c1)NCCOC(=O)c1ccccc1 (stereo unspecified),-8.21% [at 42.5 µM]
4,NC(N)=N/N=C/c1c(Cl)cccc1Cl,1.11% [at 42.5 µM]
5,O=S1(=O)c2cccc3cccc(c23)N1CCCN1CCN(c2ccc(F)cc2)CC1,2.56% [at 42.5 µM]
6,O=C(O)Cn1c(C(=O)Nc2nc(-c3ccccc3Cl)cs2)cc2ccccc21,-0.186% [at 42.5 µM]
7,Cn1c(=O)c2c(ncn2CC(O)CO)n(C)c1=O (stereo unspecified),-0.392% [at 42.5 µM]
8,O=C1c2cccc(O)c2C(=O)c2c(O)cc(CO)cc21,1.93%
9,CC(C)=CCCC(C)CC=O (stereo unspecified),0.779%
10,Cc1cccc(Oc2ccccc2)c1,-6.17%
11,COC(=O)CSc1cc(N=c2sc(=O)n3n2CCCC3)c(F)cc1Cl,-1.51%
12,CCCCc1cc2ccccc2c(OCCN(C)C)n1,-1.72% [at 42.5 µM]
13,Cc1ccccc1N=Nc1ccc(N=Nc2c(O)ccc3ccccc23)c(C)c1,-3.29% [at 42.5 µM]
14,Cl/C(=C\n1cncn1)c1ccc(Cl)cc1Cl,-4.54% [at 42.5 µM]
15,CCCCCCCCCCCCCCCC(=O)OC/C=C(C)/C=C/C=C(C)/C=C/C1=C(C)CCCC1(C)C,1.84%
16,Oc1ccc(C(O)CNCCCCCCNCC(O)c2ccc(O)c(O)c2)cc1O (stereo unspecified),1.07% [at 42.5 µM]
17,C=CC(=O)OCCOC(=O)CCC(=O)O,4.28%
18,CC(=O)c1ccc2c(c1)[C@H](NC(=O)c1ccc(F)cc1)[C@@H](O)C(C)(C)O2,-1.3%
19,C[C@@H](C1=C(CCN(C)C)Cc2ccccc21)c1ccccn1,-11.4% [at 42.5 µM]
20,NCCCOCCOCCOCCCN,-0.77%
21,NCCCN(CCO)CCO,2.01%
22,N#Cc1cc2ccccc2c2ccccc12,-10.5%
23,CC1CCc2cc(F)cc3c(=O)c(C(=O)O)cn1c23 (stereo unspecified),-1.98% [at 42.5 µM]
24,CCC(C)N(C)C(=O)c1cc2ccccc2c(-c2ccccc2Cl)n1 (stereo unspecified),2.87% [at 42.5 µM]
25,COc1cc(C(C)(C)C)c(O)c(C(C)(C)C)c1,5.56%
26,CCCCC(CC)COCCCN (stereo unspecified),0.371%

# System: not listed separately
# Assay: qHTS assay to identify small molecule agonists of the estrogen receptor alpha (ER-alpha) signaling pathway in the presence of an antagonist - cell viability counter screen (AID 1259386; active = well fitted cell-killing curve with a large enough effect in the repeat runs; note: nearly all actives have a fitted effect of over 30% in size; note: potency is the fitted concentration of half-maximal effect)
# Conditions: VM7Luc4E2 viability, CellTiter-Fluor fluorescence, 22 h; series mostly up to 92.4 µM; activity change, negative = cytotoxicity: at the top concentration
# Summary of the method: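 Compounds tested at 15 concentrations for 22 h at 37C alongside 10.0nM (final) ICI-182,780 antagonist, in VM7Luc4E2 cells grown in phenol red-free, charcoal-stripped medium. Viability read by CellTiter-Fluor fluorescence after 1 h reagent incubation.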
SMILES,"activity change, negative = cytotoxicity",Potency
CCCCCCCCCCCCCCCBr,-2.51% [at 42.5 µM],
Oc1ccc(Cc2ccccc2)cc1,-3.83%,
C#CCOC(=O)[C@@H](C)Oc1ccc(Oc2ncc(Cl)cc2F)cc1,6.15%,
CC(Cc1cccc(C(F)(F)F)c1)NCCOC(=O)c1ccccc1 (stereo unspecified),-6.68% [at 42.5 µM],
NC(N)=N/N=C/c1c(Cl)cccc1Cl,,15 µM (active)
O=S1(=O)c2cccc3cccc(c23)N1CCCN1CCN(c2ccc(F)cc2)CC1,-12.2% [at 42.5 µM],
O=C(O)Cn1c(C(=O)Nc2nc(-c3ccccc3Cl)cs2)cc2ccccc21,0.973% [at 42.5 µM],
Cn1c(=O)c2c(ncn2CC(O)CO)n(C)c1=O (stereo unspecified),1.81% [at 42.5 µM],
Nc1nc(N)c(-c2ccccc2)s1,1.61% [at 42.5 µM],
Cn1sccc1=O,,inactive
CC(C)=CCCC(C)CC=O (stereo unspecified),-4.28%,
O=C(O)Cc1sc(-c2ccccc2)nc1-c1ccc(Cl)cc1,0.785% [at 42.5 µM],
N#CCCNCCC#N,1.49%,
Cc1cccc(Oc2ccccc2)c1,-2.2%,
COC(=O)CSc1cc(N=c2sc(=O)n3n2CCCC3)c(F)cc1Cl,4.23%,
CCCCc1cc2ccccc2c(OCCN(C)C)n1,-3.51% [at 42.5 µM],
O=C(O)Cc1cc(I)c(Oc2ccc(O)c(I)c2)c(I)c1,1.41%,
Cc1ccccc1N=Nc1ccc(N=Nc2c(O)ccc3ccccc23)c(C)c1,-4.21% [at 42.5 µM],

SMILES,"activity change, negative = cytotoxicity",Potency
Cl/C(=C\n1cncn1)c1ccc(Cl)cc1Cl,-0.535% [at 42.5 µM],
CCCCCCCCCCCCCCCC(=O)OC/C=C(C)/C=C/C=C(C)/C=C/C1=C(C)CCCC1(C)C,1.56%,
CN1CCC(=C2c3ccccc3CCc3sccc32)CC1,-9.42% [at 42.5 µM],
OCC1CC2CC1C1CCC(CO)C21 (stereo unspecified),-8.33%,
C=CC(=O)OCCOC(=O)CCC(=O)O,-6.31%,
CN1CCN(C2=Nc3cc(Cl)ccc3Nc3ccccc32)CC1,-17.7% [at 42.5 µM],
CC(=O)Nc1ccc(/C=N/NC(N)=S)cc1,-0.0798% [at 42.5 µM],
CC(=O)c1ccc2c(c1)[C@H](NC(=O)c1ccc(F)cc1)[C@@H](O)C(C)(C)O2,-10.1%,
CN(C)CC[C@@H](c1ccc(Br)cc1)c1ccccn1,-9.93% [at 42.5 µM],
C[C@@H](C1=C(CCN(C)C)Cc2ccccc21)c1ccccn1,0.398% [at 42.5 µM],
COC(Cc1ccccc1)OC,-1.78%,
NCCCOCCOCCOCCCN,-12.8%,
NCCCN(CCO)CCO,0.878%,
CCCCCCCCCCCCC(=O)O,1.88%,
N#Cc1cc2ccccc2c2ccccc12,2.98%,
CC1CCc2cc(F)cc3c(=O)c(C(=O)O)cn1c23 (stereo unspecified),0.252% [at 42.5 µM],
CCC(C)N(C)C(=O)c1cc2ccccc2c(-c2ccccc2Cl)n1 (stereo unspecified),-2.91% [at 42.5 µM],
COc1cc(C(C)(C)C)c(O)c(C(C)(C)C)c1,0.857%,
